# According to PubChem BioAssay (NCI):
# About 83,000 compounds went through this panel and 20% of them were active in at least one assay; those are over-represented in the sample as a whole.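 Note: values are percent growth. 100 is the growth of untreated cells, values between 100 and 0 indicate rising inhibition; between -100 and 0 indicates cell death.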 Values without a mark were called inactive. Active and inactive are the calls of the source. The calls were made as follows: active = growth percent below 10; inactive = the rest.
# Legend:
# Test in all cases: NCI-60 one-dose screen, 48 h (100 = growth as untreated, 0 = no growth, -100 = all killed)
# Conditions in all cases: 10 µM unless noted
# HCT-15 colon = system: HCT-15 colon
# HT29 colon = system: HT29 colon
# SNB-75 CNS = system: SNB-75 CNS
# SNB-19 CNS = system: SNB-19 CNS
# U251 CNS = system: U251 CNS
# PC-3 prostate = system: PC-3 prostate
# SK-MEL-5 melanoma = system: SK-MEL-5 melanoma
# LOX IMVI melanoma = system: LOX IMVI melanoma
# SK-MEL-28 melanoma = system: SK-MEL-28 melanoma
# UACC-62 melanoma = system: UACC-62 melanoma
SMILES,growth (HCT-15 colon),growth (HT29 colon),growth (SNB-75 CNS),growth (SNB-19 CNS),growth (U251 CNS),growth (PC-3 prostate),growth (SK-MEL-5 melanoma),growth (LOX IMVI melanoma),growth (SK-MEL-28 melanoma),growth (UACC-62 melanoma)
Fc1cc(F)cc(NNC(=S)c2ccccc2)c1,28.2%,101%,70.9%,61.7%,28.9%,22%,46.2%,44.8%,48.9%,–
C#Cc1cc(C(=O)Nc2ccc(CNCCN3CCOCC3)c(C(F)(F)F)c2)ccc1C,88%,68.8%,76%,96.1%,80.7%,89.3%,94.2%,1.04% (active),93.6%,–
COc1cc(NC(=O)Nc2cccc(-c3cc(=O)c4c(OC)c(OC)c(OC)cc4o3)c2)cc(OC)c1OC,32.7%,46%,-0.583% (active),46.9%,27.5%,–,43%,24.7%,53.5%,48.4%
COc1ccccc1N1CCN(C2=C(Cl)C(=O)c3ncccc3C2=O)CC1,55.5%,111%,86%,88.8%,102%,79%,96.4%,50.2%,98.4%,–
O=C1[C@@H]2Cc3c([nH]c4ccccc34)[C@H](c3ccc(Cl)cc3)N2C(=O)CN1C1CCN(Cc2ccccc2)CC1,35%,25%,43.8%,66%,56.5%,38.8%,62.3%,20.7%,77.8%,–
COC(=O)CNC(=O)c1cccc(-c2cc(=O)c3c(OC)c(OC)c(OC)cc3o2)c1,96%,110%,99.5%,92.6%,106%,–,98.6%,97.5%,106%,90.2%
O=C(CN1CCN(c2cc(=O)[nH]c3ccc(F)cc23)CC1)N(c1ccccc1)c1ccccc1,97.7%,110%,71.3%,93.4%,107%,–,100%,101%,111%,98%
CN1CCN(Cc2ccc(NC(=O)c3cncc(C#Cc4cnc5ccc(OCC6COC6)nn45)c3)cc2C(F)(F)F)CC1,-32.9% (active),-50.9% (active),-97.9% (active),-44.9% (active),-66.8% (active),-27.7% (active),-97% (active),-94% (active),-85% (active),–
NCCNC(=O)c1cccc(COc2ccccc2NC(=O)c2cc(Br)c(Br)[nH]2)c1,72.7%,101%,94.1%,71.1%,77.5%,–,98.9%,-30.8% (active),102%,96.8%
Oc1[nH]c2ccc(Cl)cc2c1N=Nc1nc(N=Nc2c(O)[nH]c3ccc(Cl)cc23)nc(N2CCCCC2)n1,88.4%,39.3%,95.3%,42.1%,19.8%,–,87%,24.6%,–,88.5%
CN1CCN(c2ccc(Nc3nc(NCCCNS(=O)(=O)c4ccc(C(F)(F)F)cc4)c4sccc4n3)cc2)CC1,-72.7% (active),-75.8% (active),-79.5% (active),17.5%,-83.4% (active),–,-95% (active),-83.6% (active),-92.8% (active),-80.3% (active)
COc1ccc([C@@H]2C(=O)N(c3cc(OC)c(OC)c(OC)c3)[C@H]2c2ccc(OC)c(O)c2)cc1,10.8%,-12% (active),43.1%,29.7%,19.3%,–,-22.9% (active),19.4%,67.8%,29.2%
CC(C)NC(=O)c1cc(-c2ccc(NC(=O)Nc3ccc(F)c(C(F)(F)F)c3)cc2)nc2cccnc12,89.7%,91%,80%,93.6%,87.8%,–,93.2%,88.8%,100%,97%
